Our source for the cell viability values is the supplement of paper PMC6522484.

Structures are written as SMILES. ± gives the standard deviation of the averaged measurements.

The test system of the first assay is HCT116. As to the kind of experiment: cell viability (CellTiter-Glo) relative to plate median (fraction of plate median); higher = more viable cells. The settings on record: 5 µM; treatment time 24 h; reporter: TCF4/Wnt. Summed up:
(§1)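 Colorectal cancer cell lines stably transduced with lentiviral TCF/Wnt firefly luciferase reporters (7TFP or TCF4/Wnt) were seeded in 384-well plates. 24 h later they received library compounds at a final 5 µM for 24 h. Parallel plates were read for firefly luciferase or CellTiterGlo luminescence on a Tecan F500 reader. Each well's signal was normalised to the plate median (webcellHTS2, additive, no log transformation), and the mean of two independent replicates is reported.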
In the case of `CC(=O)O[C@@H]1C[C@H]2C(C)(C)C(=O)C=C[C@]2(C)[C@H]2CC[C@@]3(C)[C@H](c4ccoc4)OC(=O)[C@H]4O[C@]43[C@@]21C`, the cell viability was determined as 1.07 ± 0.042.
Same read-out and setting: then `O=C(O)CCc1nc(-c2ccccc2)c(-c2ccccc2)o1`, with 0.999 ± 0.13.
`Oc1cc(O)c2c(c1)O[C@H](c1ccc(O)c(O)c1)[C@@H](O)C2` showed a cell viability of 1.03 ± 0.076.
Compound `C[n+]1c2cc(N)ccc2cc2ccc(N)cc21` had a cell viability of 0.951 ± 0.084.
With `CC1(C)C(=O)C=C[C@@]2(C)C1CC(=O)[C@@]1(C)C3=CC(=O)O[C@@H](c4ccoc4)[C@]3(C)CCC12` (stereo not given in full), the cell viability was determined as 0.988 ± 0.045.
`OCc1ccccc1O` had a cell viability of 1.19 ± 0.035.
Same read-out and setting: in the case of `CN1CCc2c(c3ccccc3n2Cc2ccccc2)C1` it was 1.01 ± 0.029.
The same measure, in the same setting: in the case of `CC1CCC(C(C)C)C(O)C1` (stereo not given) it was 1.04; in that of `CC1CC2C3CCC4=CC(=O)C=CC4(C)C3(F)C(O)CC2(C)C1C(=O)CO` (stereo not given), 0.895 ± 0.043.
`O=[N+]([O-])c1cccc2c(Br)[nH]nc12` showed a cell viability of 1.02 ± 0.021.
Still for that read-out and setting: in the case of `O=c1c(-c2ccc(O)cc2)coc2cc(O)ccc12` [Daidzein (Biofocus)] it was 1.16 ± 0.11; in that of `CC[N+](C)(C)c1cccc(O)c1`, 0.984 ± 0.013.
Take `C[C@@H]1O[C@@H](OC[C@H]2O[C@@H](Oc3c(-c4ccc(O)c(O)c4)oc4cc(O)cc(O)c4c3=O)[C@H](O)[C@@H](O)[C@@H]2O)[C@H](O)[C@H](O)[C@H]1O` [RUTOSIDE  (rutin)]: the cell viability came out at 0.881 ± 0.16.
On to `CCN(CC)CCOC(=O)C(Cc1cccc2ccccc12)CC1CCCO1` (stereo not given), for which the cell viability worked out at 1.02 ± 0.034.
For the compound `COc1c(N2CCNC(C)C2)c(F)cc2c(=O)c(C(=O)O)cn(C3CC3)c12` (stereo not given), the cell viability was found to be 0.911 ± 0.082.
`Cc1cc(C(C)(C)CC(C)(C)C)ccc1OCCOCC[N+](C)(C)Cc1ccccc1` returned a cell viability of 0.977 ± 0.076.
In turn, `CN1CCN(CCCN2c3ccccc3Sc3ccc(C(F)(F)F)cc32)CC1` had a cell viability of 1.08 ± 0.13.
`COC1=C[C@@H](C)[C@@H]2C[C@H]3OC(=O)C[C@H]4C(C)=C(OC)C(=O)[C@H]([C@@]2(C)C1=O)[C@@]34C` had a cell viability of 0.972 ± 0.054.
Same read-out and setting: then `CCOC(=O)N1CCC(=C2c3ccc(Cl)cc3CCc3cccnc32)CC1`, with 0.896 ± 0.064; and `CCCCCC1C(=O)CCC1CC(=O)O` (stereo not given), with 1.2 ± 0.18; and `CNC[C@H](O)c1cccc(O)c1`, with 1.09 ± 0.064.
Take `CN1CCC(OC(c2ccccc2)c2ccccc2)CC1`: the cell viability came to 1.02 ± 0.014.
Take `CC(=O)O[C@@H]1CC[C@@]2(C)C(C[C@@H](OC(C)=O)[C@@]3(C)C4=CC(=O)O[C@@H](c5ccoc5)[C@]4(C)CCC23)C1(C)C` (stereo partly drawn) [3alpha-ACETOXYDIHYDRODEOXYGEDUNIN]: the cell viability was 1.04 ± 0.11.
On the same count and under the same terms, then `CC(=O)O[C@H]1C[C@@H](O)C(C)(C)[C@@H]2C[C@@H](OC(C)=O)[C@]3(C)[C@H](CC[C@@]4(C)[C@@H](c5ccoc5)OC(=O)[C@H]5O[C@@]534)[C@@]12C`, with 0.947 ± 0.066; and `CN1CCC(=C2c3ccccc3CC(=O)c3sccc32)CC1`, with 1.04 ± 0.083.
Same read-out and setting: in the case of `CC(C)=CCC1=C(O)C(=O)c2ccccc2C1=O` it was 1.07 ± 0.064; in that of `C1CCC(C(CC2CCCCN2)C2CCCCC2)CC1` (stereo not given), 0.983 ± 0.052.
The same measure, in the same setting: then `NS(=O)(=O)c1cc(C(=O)O)c(NCc2ccco2)cc1Cl`, with 1.04; and `CC(O)(P(=O)(O)O)P(=O)(O)O`, with 0.943 ± 0.032; and `CO[C@@]12[C@H](COC(N)=O)C3=C(C(=O)C(C)=C(N)C3=O)N1C[C@@H]1N[C@@H]12`, with 1.01.
For `C1CNCCN1`, the cell viability is 0.96 ± 0.071.
The same measure, in the same setting: in the case of `COc1cc2occ(-c3ccccc3)c(=O)c2c(OC)c1C` it was 1 ± 0.025; in that of `CCSC(=N)N`, 0.948 ± 0.073.
Still for that read-out and setting: in the case of `O=C1CC2(CCCC2)CC(=O)N1CCCCN1CCN(c2ncccn2)CC1` it was 0.895 ± 0.14; in that of `CC(=O)N(O)CCCCCNC(=O)CC(O)(CC(=O)NCCCCCN(O)C(C)=O)C(=O)O` [Arthrobactin], 1.06 ± 0.057; in that of `Nc1ccc(C(=O)Oc2ccccc2)c(O)c1`, 1.16 ± 0.064.
As for `CC(=O)O[C@@H]1CC2C(C)(C)[C@H](O)C[C@H](O)[C@@]2(C)C2CC[C@]3(C)C(=CC(=O)O[C@@H]3c3ccoc3)[C@]21C` (stereo not given in full), the cell viability is 0.982 ± 0.097.
In turn, `COc1cccc2c1CCC1=CC(=O)CC[C@@]12C` displayed a cell viability of 1.004 ± 0.0085.
`C[C@@H]1O[C@H]2O[C@@H]3[C@@H](C)OC(c4ccc5c(c4O)C(=O)c4ccc(C[C@@](C)(O)CC(=O)O)c(O)c4C5=O)C[C@H]3O[C@H]2CC1=O` (stereo not given in full) [Fridamycin D] displayed a cell viability of 0.942 ± 0.12.
The same measure, in the same setting: in the case of `COc1ccc2c(c1)OCC(Cc1ccc(OC)c(O)c1)C2=O` (stereo not given) it was 0.847 ± 0.043.

For a further assay, the system named is SW480. The assay is described as above. The conditions noted are these: 5 µM; treatment time 24 h; reporter: 7TFP. Summed up:
as §1
`CC(=O)O[C@@H]1C[C@H]2C(C)(C)C(=O)C=C[C@]2(C)[C@H]2CC[C@@]3(C)[C@H](c4ccoc4)OC(=O)[C@H]4O[C@]43[C@@]21C` returned a cell viability of 0.97 ± 0.018.
Same read-out and setting: then `O=C(O)CCc1nc(-c2ccccc2)c(-c2ccccc2)o1`, with 0.963 ± 0.02; and `Oc1cc(O)c2c(c1)O[C@H](c1ccc(O)c(O)c1)[C@@H](O)C2`, with 1.04 ± 0.042.
On the same count and under the same terms, in the case of `C[n+]1c2cc(N)ccc2cc2ccc(N)cc21` it was 1.08 ± 0.042; in that of `CC1(C)C(=O)C=C[C@@]2(C)C1CC(=O)[C@@]1(C)C3=CC(=O)O[C@@H](c4ccoc4)[C@]3(C)CCC12` (stereo not given in full), 0.977 ± 0.027; in that of `OCc1ccccc1O`, 1.14 ± 0.05.
In the case of `CN1CCc2c(c3ccccc3n2Cc2ccccc2)C1`, the cell viability was found to be 1.04 ± 0.035.
Same read-out and setting: in the case of `CC1CCC(C(C)C)C(O)C1` (stereo not given) it was 1.02 ± 0.066; in that of `CC1CC2C3CCC4=CC(=O)C=CC4(C)C3(F)C(O)CC2(C)C1C(=O)CO` (stereo not given), 0.939 ± 0.026; in that of `O=[N+]([O-])c1cccc2c(Br)[nH]nc12`, 0.957 ± 0.034.
On to `O=c1c(-c2ccc(O)cc2)coc2cc(O)ccc12` [Daidzein (Biofocus)], for which the cell viability is 1.05 ± 0.057.
For `CC[N+](C)(C)c1cccc(O)c1`, the cell viability is 0.908 ± 0.041.
For the compound `C[C@@H]1O[C@@H](OC[C@H]2O[C@@H](Oc3c(-c4ccc(O)c(O)c4)oc4cc(O)cc(O)c4c3=O)[C@H](O)[C@@H](O)[C@@H]2O)[C@H](O)[C@H](O)[C@H]1O` [RUTOSIDE  (rutin)], the cell viability turned out to be 1.01 ± 0.016.
As for `CCN(CC)CCOC(=O)C(Cc1cccc2ccccc12)CC1CCCO1` (stereo not given), the cell viability came to 1.02 ± 0.033.
The same measure, in the same setting: in the case of `COc1c(N2CCNC(C)C2)c(F)cc2c(=O)c(C(=O)O)cn(C3CC3)c12` (stereo not given) it was 0.966 ± 0.048; in that of `Cc1cc(C(C)(C)CC(C)(C)C)ccc1OCCOCC[N+](C)(C)Cc1ccccc1`, 1.08 ± 0.014; in that of `CN1CCN(CCCN2c3ccccc3Sc3ccc(C(F)(F)F)cc32)CC1`, 1.09 ± 0.028.
Still for that read-out and setting: in the case of `COC1=C[C@@H](C)[C@@H]2C[C@H]3OC(=O)C[C@H]4C(C)=C(OC)C(=O)[C@H]([C@@]2(C)C1=O)[C@@]34C` it was 0.979 ± 0.044.
`CCOC(=O)N1CCC(=C2c3ccc(Cl)cc3CCc3cccnc32)CC1` came in with a cell viability of 0.962 ± 0.068.
On the same count and under the same terms, then `CCCCCC1C(=O)CCC1CC(=O)O` (stereo not given), with 1.105 ± 0.0071.
Same read-out and setting: then `CNC[C@H](O)c1cccc(O)c1`, with 0.955 ± 0.062; and `CN1CCC(OC(c2ccccc2)c2ccccc2)CC1`, with 0.979 ± 0.024; and `CC(=O)O[C@@H]1CC[C@@]2(C)C(C[C@@H](OC(C)=O)[C@@]3(C)C4=CC(=O)O[C@@H](c5ccoc5)[C@]4(C)CCC23)C1(C)C` (stereo partly drawn) [3alpha-ACETOXYDIHYDRODEOXYGEDUNIN], with 0.956 ± 0.026.
In turn, `CC(=O)O[C@H]1C[C@@H](O)C(C)(C)[C@@H]2C[C@@H](OC(C)=O)[C@]3(C)[C@H](CC[C@@]4(C)[C@@H](c5ccoc5)OC(=O)[C@H]5O[C@@]534)[C@@]12C` came in with a cell viability of 0.945 ± 0.016.
On to `CN1CCC(=C2c3ccccc3CC(=O)c3sccc32)CC1`, for which the cell viability is 0.988 ± 0.017.
Still for that read-out and setting: in the case of `CC(C)=CCC1=C(O)C(=O)c2ccccc2C1=O` it was 1.02 ± 0.028; in that of `C1CCC(C(CC2CCCCN2)C2CCCCC2)CC1` (stereo not given), 1.12 ± 0.021.
Still for that read-out and setting: in the case of `NS(=O)(=O)c1cc(C(=O)O)c(NCc2ccco2)cc1Cl` it was 1.09 ± 0.042; in that of `CC(O)(P(=O)(O)O)P(=O)(O)O`, 0.956 ± 0.037.
For the compound `CO[C@@]12[C@H](COC(N)=O)C3=C(C(=O)C(C)=C(N)C3=O)N1C[C@@H]1N[C@@H]12`, the cell viability was found to be 1.25 ± 0.021.
Compound `C1CNCCN1` yielded a cell viability of 0.987 ± 0.018.
Still for that read-out and setting: in the case of `COc1cc2occ(-c3ccccc3)c(=O)c2c(OC)c1C` it was 0.958 ± 0.021; in that of `CCSC(=N)N`, 0.9995 ± 0.00071; in that of `O=C1CC2(CCCC2)CC(=O)N1CCCCN1CCN(c2ncccn2)CC1`, 0.995 ± 0.021.
Still for that read-out and setting: then `CC(=O)N(O)CCCCCNC(=O)CC(O)(CC(=O)NCCCCCN(O)C(C)=O)C(=O)O` [Arthrobactin], with 1.03 ± 0.049; and `Nc1ccc(C(=O)Oc2ccccc2)c(O)c1`, with 1.05 ± 0.042; and `CC(=O)O[C@@H]1CC2C(C)(C)[C@H](O)C[C@H](O)[C@@]2(C)C2CC[C@]3(C)C(=CC(=O)O[C@@H]3c3ccoc3)[C@]21C` (stereo not given in full), with 0.982 ± 0.011.
Same read-out and setting: in the case of `COc1cccc2c1CCC1=CC(=O)CC[C@@]12C` it was 1.03 ± 0.021.
Consider `C[C@@H]1O[C@H]2O[C@@H]3[C@@H](C)OC(c4ccc5c(c4O)C(=O)c4ccc(C[C@@](C)(O)CC(=O)O)c(O)c4C5=O)C[C@H]3O[C@H]2CC1=O` (stereo not given in full) [Fridamycin D], for which the cell viability was found to be 1.02 ± 0.021.
The same measure, in the same setting: then `COc1ccc2c(c1)OCC(Cc1ccc(OC)c(O)c1)C2=O` (stereo not given), with 1.09 ± 0.035.
